Over roughly 81,000 sequences, “one-hybrid fitness for binding NBS DNA” has its median near -0.1; the highest 2% begin near 0.36. The entries come from a sample that favours the highest values as a whole.
B1: Caulobacter ParB omega fusion; a variant is named by its letters at X, in order, B8GW30 (parent)
chain: MESVVVGEPGMSEGRRGLGRGLSALLGEVDAAPAQAPGEQLGGSREAPIEILQRNPDQPRRTFREEDLEDLSNSIREKGVLQPILVRPSPDTAGEYQIVAGERAWRAAQRAGLKTVPIMVRELDDLAVLEIGIIENVQRADLNVLEEALSYKVLMEKFERTQENIAQTIGKSXSHVANXMRLLXLPDEVQSYLVSGELTAXHARAIAAAADPVALAKQIIEGGLSVRETEALARKAPNLSAGKSKGGRPPRVKDTDTQALESDLSSVLGLDVSIDHRGSTGTLTITYATLEQLDDLCNRLTRGI

Variants of: B1
Test: one-hybrid fitness for binding NBS DNA (the Noc-binding site; scaled: cognate 1, non-cognate 0); higher = stronger binding
Conditions: with NBS DNA site
Method in brief: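 In E. coli USO, a HIS3 reporter with its site placed 19 bp from the promoter was used to select Caulobacter ParB variants randomised at four specificity codons. Growth lasted 48 hours at 37°C on histidine-free M9 containing 0.1 mM IPTG and 5 mM 3-AT. Fitness was taken as the log change in variant-to-wild-type read ratio from Illumina sequencing of pre- and post-selection plasmids, rescaled between the non-cognate and cognate sites.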

Row | Variant | one-hybrid fitness for binding NBS DNA
1 | PGPS | ≤ 0.2
2 | LKHN | ≤ 0.2
3 | PPQT | ≤ 0.2
4 | VKFG | ≤ 0.2
5 | DVTN | ≤ 0.2
6 | TRRA | 0.25
7 | LSWG | ≤ 0.2
8 | KASG | ≤ 0.2
9 | PNWS | ≤ 0.2
10 | ISHA | ≤ 0.2
11 | TEKA | ≤ 0.2
12 | QRLT | 0.731
13 | QKES | 0.275
14 | QKEH | ≤ 0.2
15 | QRCT | 0.806
16 | DRCT | ≤ 0.2
17 | QKET | 0.391
18 | QRRT | 0.863
19 | QFRT | 0.309
20 | QILT | 0.236
21 | QRRE | 0.346
22 | QRLM | 0.322
23 | QACT | 0.363
24 | TPVD | ≤ 0.2
25 | FWLS | ≤ 0.2

Row | Variant | one-hybrid fitness for binding NBS DNA
26 | STAF | ≤ 0.2
27 | DGKR | ≤ 0.2
28 | RSDQ | ≤ 0.2
29 | NRPR | ≤ 0.2
30 | VFEC | ≤ 0.2
31 | SCLN | ≤ 0.2
32 | QRQT | 0.755
33 | DRQT | ≤ 0.2
34 | QRST | 0.772
35 | QFST | ≤ 0.2
36 | NRST | ≤ 0.2
37 | QIQT | 0.283
38 | TYAY | ≤ 0.2
39 | MPCT | ≤ 0.2
40 | SIMW | ≤ 0.2
41 | VASM | ≤ 0.2
42 | GSLP | ≤ 0.2
43 | QIIS | ≤ 0.2
44 | QIRP | ≤ 0.2
45 | QIRS | 0.539
46 | QIRH | 0.44
47 | QIRD | ≤ 0.2
48 | QIYS | 0.27
49 | RWRF | ≤ 0.2
50 | LTWA | ≤ 0.2

Row | Variant | one-hybrid fitness for binding NBS DNA
51 | KKKG | ≤ 0.2
52 | AEER | ≤ 0.2
53 | QAVT | 0.296
54 | QIVT | 0.236
55 | QWKT | 0.25
56 | QLKT | 0.673
57 | QCKT | 0.778
58 | QPKT | 0.201
59 | QLVT | 0.276
60 | QIKT | 0.574
61 | QAKT | 0.692
62 | LDLK | ≤ 0.2
63 | AVEL | ≤ 0.2
64 | SLSN | ≤ 0.2
65 | QHKT | 0.732
66 | QHVT | 0.327
67 | QFVT | ≤ 0.2
68 | QFYT | ≤ 0.2
69 | QSKT | 0.699
70 | QFKT | 0.388
71 | QHIT | 0.349
72 | QEKT | ≤ 0.2
73 | QSVT | 0.328
74 | WSSW | ≤ 0.2
75 | LFHV | ≤ 0.2

Row | Variant | one-hybrid fitness for binding NBS DNA
76 | YELS | ≤ 0.2
77 | IALF | ≤ 0.2
78 | ESMD | ≤ 0.2
79 | RSFQ | ≤ 0.2
80 | RRNP | ≤ 0.2
81 | RRDN | ≤ 0.2
82 | RRNH | 0.63
83 | RRDH | 0.371
84 | RCDH | ≤ 0.2
85 | RCNN | ≤ 0.2
86 | RRND | ≤ 0.2
87 | RRNN | 0.493
88 | ANST | ≤ 0.2
89 | CRRH | ≤ 0.2
90 | RNTT | 0.215
91 | DAPG | ≤ 0.2
92 | GCTC | ≤ 0.2
93 | QTHI | 0.228
94 | QNEM | ≤ 0.2
95 | WTRW | ≤ 0.2
96 | TLWY | ≤ 0.2
97 | RRAT | 0.782
98 | RRAF | ≤ 0.2
99 | RRFG | 0.279
100 | RRFT | 0.777

Row | Variant | one-hybrid fitness for binding NBS DNA
101 | RRFQ | 0.267
102 | RRAC | 0.328
103 | SIPE | ≤ 0.2
104 | IQKV | ≤ 0.2
105 | PDCE | ≤ 0.2
106 | FSMS | ≤ 0.2
107 | QQDF | ≤ 0.2
108 | QQNN | 0.231
109 | KQDT | ≤ 0.2
110 | QQDT | 0.428
111 | QQNP | ≤ 0.2
112 | QQNT | 0.596
113 | VNKV | ≤ 0.2
114 | GVQT | ≤ 0.2
115 | RNWC | ≤ 0.2
116 | AVGK | ≤ 0.2
117 | QSNA | 0.308
118 | QTHA | 0.441
119 | QTPA | ≤ 0.2
120 | QTGA | 0.466
121 | QHHA | 0.238
122 | QWGA | ≤ 0.2
123 | QPNA | ≤ 0.2
124 | QMGA | 0.253
125 | QLHA | ≤ 0.2

Row | Variant | one-hybrid fitness for binding NBS DNA
126 | QCNA | 0.369
127 | QTYA | 0.427
128 | QTLA | 0.329
129 | LHCQ | ≤ 0.2
130 | VMLE | ≤ 0.2
131 | LRND | ≤ 0.2
132 | AEHT | ≤ 0.2
133 | QTCA | 0.378
134 | QTFA | 0.301
135 | QASA | ≤ 0.2
136 | QTQA | 0.432
137 | QTSA | 0.397
138 | QTAA | 0.44
139 | QKAA | 0.319
140 | QCCA | 0.326
141 | QLQA | 0.204
142 | QCSA | 0.302
143 | QDQA | ≤ 0.2
144 | QSCA | ≤ 0.2
145 | SFSC | ≤ 0.2
146 | PSTY | ≤ 0.2
147 | KYQS | ≤ 0.2
148 | AEHP | ≤ 0.2
149 | CVMI | ≤ 0.2
150 | VVAR | ≤ 0.2

Row | Variant | one-hybrid fitness for binding NBS DNA
151 | NSNP | ≤ 0.2
152 | SNRD | ≤ 0.2
153 | YAHR | ≤ 0.2
154 | QCWA | 0.205
155 | QTKA | 0.708
156 | QCAA | 0.393
157 | QTIA | 0.224
158 | QPAA | ≤ 0.2
159 | QTVA | 0.317
160 | QTMA | 0.32
161 | QTRA | 0.712
162 | NTKA | ≤ 0.2
163 | QAWA | ≤ 0.2
164 | QSAA | 0.273
165 | QTWA | 0.367
166 | NGIG | ≤ 0.2
167 | PFPE | ≤ 0.2
168 | GKAT | ≤ 0.2
169 | ATEG | ≤ 0.2
170 | TRRP | ≤ 0.2
171 | HLQN | ≤ 0.2
172 | QPTA | ≤ 0.2
173 | QLNA | 0.219
174 | QKDA | ≤ 0.2
175 | QTTA | 0.399

Row | Variant | one-hybrid fitness for binding NBS DNA
176 | QTNA | 0.505
177 | QCTA | 0.326
178 | QKNA | 0.378
179 | QINA | 0.21
180 | QTDA | 0.255
181 | ISCK | ≤ 0.2
182 | MLLV | ≤ 0.2
183 | LQRF | ≤ 0.2
184 | HHLI | ≤ 0.2
185 | LHQS | ≤ 0.2
186 | RIDR | ≤ 0.2
187 | RINH | ≤ 0.2
188 | RSNR | 0.526
189 | RWDR | ≤ 0.2
190 | RSNH | 0.223
191 | RFNR | 0.325
192 | RPNR | ≤ 0.2
193 | RINR | 0.524
194 | RSDR | ≤ 0.2
195 | RWYR | ≤ 0.2
196 | RCNR | 0.586
197 | RWNR | 0.436
